PubChem BioAssay AID430 (Sanford-Burnham Center for Chemical Genomics, 2006)
Hit rate of the full screen: of about 63,000 compounds, about 1,100 (1.7%) were called active. For the sample, actives were picked, then their nearest neighbours and some compounds at random. Measured potencies and affinities stand elsewhere. Unmarked numbers belong to inactive results. No stated cut-off is given here; in the data, active means cytotoxicity above about 50%; inactive means the rest.

Assay: cytotoxicity in HPDE-C7 cells, cell-based, fluorescence, HTS (AID 430);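 further: cells exposed to compound for 48 hours before viability readout; 0% = vehicle and 100% = reference cytotoxic drug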
Conditions: HPDE-C7 pancreatic duct cells viability, at 10 µM, stronger effect = higher value

In order of falling cytotoxicity:
1. COc1ccc(-c2noc(C)c2-c2ccc3ccccc3n2)c(O)c1  48.2%
2. COc1ccc2nc(NCc3ccccc3)[nH]c2c1  39.1%
3. CCOC(=O)C1=C(C)NC(SCc2cc(=O)[nH][nH]2)=C(C#N)C1c1cccs1 (stereo not given)  37.1%
4. CN(C)CCCN1c2ccccc2CCc2ccc(Cl)cc21  31.8%
5. COc1cc(C2c3c(n[nH]c3C)C(=O)N2c2ccc(Br)cc2)ccc1O (stereo not given)  27.9%
6. CC(C)c1ccc(-c2nc(N3CCCCC3)[nH]c(=O)c2C#N)cc1  24.7%
7. CCn1c(=O)c(C(=O)Nn2c(C)nc3ccccc3c2=O)c(O)c2ccccc21  21.7%
8. N#Cc1ccc(-c2ccco2)nc1SCC(=O)c1ccc(Cl)cc1  21.1%
9. COc1ccc(Cn2c3nc4ccccc4nc3c3c(=O)n(Cc4ccco4)cnc32)cc1  20.7%
10. CN1CCN(CCC(=O)N2c3ccccc3Sc3ccc(Cl)cc32)CC1  17.5%
11. CCn1c(=O)c(C(=O)Nc2cccnc2)c(O)c2ccccc21  15.8%
12. CCOc1cc(C2c3c(n[nH]c3C)C(=O)N2c2ccc(Br)cc2)ccc1O (stereo not given)  15.4%
13. O=C(Oc1cc(=O)oc2ccccc12)c1ccco1  14.1%
14. CCOc1c(OC)cccc1C1CC(=O)Nc2cc3c(cc21)OCCO3 (stereo not given)  13.7%
15. CCSC1=C(C#N)C(c2cccs2)C(C(=O)OC)=C(C)N1 (stereo not given)  13.4%
16. Cc1cc(NC(=O)c2cc(-c3cccs3)nc3ccccc23)no1  13.3%
17. CCOC(=O)C1=C(C)NC(SCC(=O)Nc2cc(C)on2)=C(C#N)C1c1cccs1 (stereo not given)  10.6%
18. CC1CC(C)CN(C(=O)C(NS(=O)(=O)c2ccc3c(c2)oc(=O)n3C)C(C)C)C1 (stereo not given)  9.9%
19. CCOc1ccccc1C1CC(=O)NC2=C1C(=O)CC(C)(C)C2 (stereo not given)  9.7%
20. Cc1cccc(OCCCCCNCCO)c1  9.6%
21. Nc1nnc(SCc2ccccc2Cl)s1  8.4%
22. CCOc1ccc(-c2nnn(CC(=O)Nc3cc(OC)cc(OC)c3)n2)cc1OCC  8%
23. Cc1c(Cl)cccc1NC(=O)CC(C(=O)O)C1CCCO1 (stereo not given)  7.8%
24. CCOc1c(OC)cccc1C1CC(=O)Nc2cc(OC)c(OC)cc21 (stereo not given)  7.3%
25. COc1ccc(Cl)cc1NC(=O)Cn1c(=O)n2nc(C)nc2c2ccccc21  7.2%
26. CCCN(C(=O)CSc1nnc(-c2ccoc2C)n1N)C1CCS(=O)(=O)C1 (stereo not given)  6.4%
27. C=CCn1c(SC(CCO)C(=O)NCc2ccco2)nc2sc3c(c2c1=O)CCC3 (stereo not given)  6.3%
28. CC(NC(=O)Cc1ccsc1)c1ccc(S(N)(=O)=O)cc1 (stereo not given)  5.5%
29. CS(=O)(=O)Nc1ccccc1C(=O)Nc1cccc(Cl)c1  5.3%
30. O=C(Nc1ccc2c(c1)OCO2)C1CC(c2ccccc2Cl)=NO1 (stereo not given)  5.2%
31. O=C1NC(c2cccs2)Nc2ccccc21 (stereo not given)  5%
32. CNS(=O)(=O)c1ccc(Oc2ccc(S(=O)(=O)NC)cc2)cc1  5%
33. CC(=O)NC(Cc1c[nH]c2ccccc12)C(=O)N1CCc2ccccc2C1 (stereo not given)  4.8%
34. CCOCCSC1=C(C#N)C(c2cccs2)C(C(C)=O)=C(C)N1 (stereo not given)  4.5%
35. CCOC(=O)c1ccc(NC(=O)Cn2nnc3ccccc32)cc1  3.7%
36. NC(=O)CSc1nnc(Cn2c(=O)sc3ccccc32)n1-c1ccccc1  3.5%
37. CCOC(=O)c1ccc(NC(=O)c2cc(S(=O)(=O)N3CCOCC3)ccc2O)cc1  3.3%
38. O=C(CSc1n[nH]c(-c2ccccc2O)n1)N1CCCc2ccccc21  2.3%
39. CCCNC(=O)c1[nH]c(C)c(C(C)=O)c1C  2%
40. CC(C)C1N(S(=O)(=O)c2ccccc2)CCN1S(=O)(=O)c1ccccc1  2%
41. N#Cc1c2c(c(=S)n(-c3ccccc3)c1N)CCCC2  1.6%
42. CC(C)(C)n1nc2c(c1NC(=O)c1ccc(Br)cc1)CS(=O)C2 (stereo not given)  0.9%
43. Cc1cccc(NC(=O)NCCN2C(=O)C3C4C=CC(C4)C3C2=O)c1 (stereo not given)  0.7%
44. CCOC(=O)Cc1csc(NC(=O)CCS(=O)(=O)Cc2ccccc2)n1  0%
45. CCn1nc(NC(=O)c2ccncc2)c2cc3ccc(C)cc3nc21  -0.2%
46. c1ccc(-n2c(Sc3cnccn3)nnc2-c2cccs2)cc1  -0.3%
47. COc1ccc(OC(=O)c2cc3ccccc3o2)cc1  -0.5%
48. COc1ccc(Cl)cc1N(CC(=O)N1CCN(Cc2ccccc2)CC1)S(C)(=O)=O  -0.8%
49. C=CCn1c(SCC(=O)N2CCOCC2)nc2sc3c(c2c1=O)CCCC3  -1.2%
50. COc1ccc(OC)c(NC(=O)CSC2=C(C#N)C(c3ccco3)C3=C(CCCC3=O)N2)c1 (stereo not given)  -1.5%
51. O=C(Cn1cccc1)Nc1ccc(OC(F)(F)F)cc1  -1.8%
52. CCOC(=O)c1c(N)sn(-c2ccccc2)c1=S  -2%
53. CCOC(=O)c1cn(CC)c2ccc(S(=O)(=O)N3CC(C)CC(C)C3)cc2c1=O (stereo not given)  -2%
54. Cc1ccc(N2C(N)=NC(N)=NC23CCCC3)c(C)c1  -2.3%
55. CCN(CC)CCn1c(OC)cc(=O)[nH]c1=O  -2.5%
56. CC(C(=O)N1CCN(c2ccccc2)CC1)N1C(=O)C2CC=CCC2C1=O (stereo not given)  -2.6%
57. O=C(O)CCC1COc2ccccc2O1 (stereo not given)  -3.3%
58. CCOc1ccc(-c2nnn(CC(=O)Nc3ccccc3OC)n2)cc1OCC  -3.5%
59. CC(=O)N1CCc2cc(S(=O)(=O)CCC(=O)NCc3ccc4c(c3)OCO4)ccc21  -4.4%
60. COc1ccc(Cl)cc1S(=O)(=O)N1CCN(C)CC1  -4.6%
61. c1csc(-c2csc(-c3cccs3)n2)c1  -4.7%
62. CN(C(=O)C12CC3CC(CC(C3)C1)C2)C1CCS(=O)(=O)C1 (stereo not given)  -5.1%
63. O=C(CCNC(=O)c1ccc(Br)o1)NCc1ccccc1Cl  -6.1%
64. CC1=C(C(=O)OCC2CCCO2)C(c2cccc(O)c2)NC(=O)N1 (stereo not given)  -6.4%
65. COC(=O)c1ccccc1NC(=O)Cn1cc2c(n1)CCC(C)C2 (stereo not given)  -7.1%
66. CC(=O)c1c(C)[nH]c(C)c1C(C)=O  -8.7%
67. CCN(CC)C(=O)C1CCCN(C/C(C)=C/c2ccccc2)C1 (stereo not given)  -8.8%
68. CCOC(=O)Cn1nnc(-c2ccc(OCC(C)C)cc2)n1  -9.5%
69. CCOC1(NC(=O)c2ccccc2)C(C)=CC(=O)C=C1C  -9.8%
70. CCCCS(=O)(=O)/C=C\C1C2C=CC(C2)C1S(=O)(=O)CCCC (stereo not given)  -10.1%
71. CN(CC(=O)NC1CCCc2ccccc21)S(=O)(=O)c1ccc2c(c1)c(=O)n(C)c(=O)n2C (stereo not given)  -10.5%
72. c1ccc(CNc2nc3ccccc3[nH]2)cc1  -11.8%
73. O=S(=O)(c1ccc(Oc2ccc(S(=O)(=O)N3CCOCC3)cc2)cc1)N1CCOCC1  -11.9%
74. COc1ccccc1S(=O)Cc1ccc(C(=O)NC2CCCC2)o1 (stereo not given)  -13.2%
75. CC(Sc1nnc(Cn2c(=O)sc3ccccc32)n1C)c1ccccc1 (stereo not given)  -13.8%
76. CC(=O)NC1(c2cccc(F)c2)CCN(C(=O)Nc2ccc(C#N)cc2)CC1  -15%
77. Cc1occc1C(=O)Nc1cccnc1  -15.1%
78. CC(C)(C)NC(=O)CSc1nnc(-c2ccco2)n1Cc1ccco1  -15.8%
79. CCOc1ccccc1C1CC(=O)Nc2cc(OC)c(OC)c(OC)c21 (stereo not given)  -16.2%
80. COc1ccc(CCNC(=O)CSc2nnnn2Cc2ccc3c(c2)OCO3)cc1OC  -16.4%
81. CCOC(=O)c1[nH]c(C)c(C(=O)NCc2ccc(C)cc2)c1C  -17.6%
82. COC(=O)c1ccc(C(=O)OC)nc1  -18.5%
83. Cc1ccsc1C1NC(=O)c2ccccc2N1 (stereo not given)  -19.5%
84. Cc1ccnc(NS(=O)(=O)c2ccc(NS(=O)(=O)Cc3ccccc3)cc2)n1  -21.7%
85. O=C(CN1CCN(CCOCCO)CC1)N1c2ccccc2Sc2ccc(Cl)cc21  -24.7%
86. OCCN1CCN(C(=S)c2ccc(Cl)cc2)CC1  -26%
87. CC(=O)OCC(=O)NCc1ccc2c(c1)OCO2  -32.4%

For `CCOc1ccc(-c2nnn(CC(=O)Nc3cc(OC)ccc3OC)n2)cc1OCC`, the cytotoxicity was 69.5% (active).
With `Cc1ccc2nc(NCc3ccccc3)[nH]c2c1` the cytotoxicity was 70.4% (active).
In the case of `Cc1ccc(C2NC(=O)c3ccccc3N2)s1` (stereo not given), the cytotoxicity is reported as 55.9% (active).
In the case of `CCOC(=O)C1=C(C)NC(SCC(=O)Nc2nc(C)cs2)=C(C#N)C1c1cccs1` (stereo not given), the cytotoxicity is reported as 78.9% (active).
With `C#CCSC1=C(C#N)C(c2cccs2)C(C(=O)OCC)=C(C)N1` (stereo not given) the cytotoxicity was 53% (active).
With `C=CS(=O)(=O)c1ccc(Oc2ccc(S(=O)(=O)C=C)cc2)cc1` the cytotoxicity was 93.9% (active).
In the case of `COc1cc(C2c3c(n[nH]c3C)C(=O)N2c2ccc(C)cc2)ccc1O` (stereo not given), the cytotoxicity is reported as 53.1% (active).
In the case of `C=CCn1c(NCCO)nc2sc3c(c2c1=O)CCC3`, the cytotoxicity is reported as 62.9% (active).
With `CCc1[nH]c(C)c(C(C)=O)c1C` the cytotoxicity was 59.8% (active).
With `CCOc1ccccc1C1CC(=O)Nc2cc3c(cc21)OCO3` (stereo not given) the cytotoxicity was 59.7% (active).
For `CCOc1ccccc1C1CC(=O)Nc2cc3c(cc21)OCCO3` (stereo not given), the cytotoxicity was 51.1% (active).
In the case of `CCCCS(=O)(=O)/C=C\C=C/S(=O)(=O)CCCC`, the cytotoxicity is reported as 111% (active).
In the case of `CN1CCN(CCCN2c3ccccc3Sc3ccc(Cl)cc32)CC1`, the cytotoxicity is reported as 75% (active).
